Reference: PubChem BioAssay (Tox21)
Records with an inconclusive call do not appear. Unmarked numbers belong to inactive results. Active and inactive are the calls of the source. Calls come from the whole dose curve; as a rule, active = well fitted cell-killing curve with a large enough effect in the repeat runs; inconclusive = weak or mixed curves, or effect the other way; inactive = no such curve, though single readings can be large or run the other way.

Experiment: Caspase-3/7 induction in CHO-K1 cells by small molecules, qHTS cell viability counter screen (AID 1346979); note: nearly all actives have a fitted effect of over 35% in size
Details: CellTiter-Fluor fluorescence, 17 h; series mostly up to 92.4 µM; activity change, negative = cytotoxicity: at the top concentration
Description: National Center for Advancing Translational Sciences [NCATS]
NIH Chemical Genomics Center [NCGC]
U.S. Environmental Protection Agency [EPA]
National Institutes of Environmental Health Sciences [NIEHS]
National Toxicology Program [NTP]
U.S. Food and Drug Administration [FDA]
Apoptosis is a process of programmed cell death and plays a central role in the development of multicellular organisms. It is a highly regulated process and induces cell death by activating caspases, which are the members of cysteine aspartic acid-specific protease (caspase) family. Caspases involved in apoptosis are classified by their mechanism of action as initiator caspases (caspase-2, -8, -9 and -10) and executioner caspases (caspase-3, -6, and -7). Inhibition of apoptosis results in number of cancers, autoimmune diseases, inflammatory diseases and viral infection. To identify small molecule compounds that induce apoptosis, a homogeneous, luminescent Caspase-Glo 3/7 assay was used. Wild type CHO-K1 cells were used to screen Tox21 libraries for identifying caspase-3/7 activity inducers. Also cytotoxicity of the compounds was tested in parallel by measuring the cell viability using CellTiter-Fluor assay system in the same wells.
Tox21 Assay Protocol Summary:
CHO-K1 cells were dispensed at 1,500 per well in 5uL of culture medium into white solid bottom 1536-well plates (Corning Life Sciences, Corning, NY) using a Multidrop Combi (Thermo Scientific, Waltham, MA) dispenser. The assay plates were incubated at 37 C and 5% CO2 for 5hr, and then 23nL of compounds dissolved in DMSO and positive control were transferred using a Pintool station (Wako, San Diego, CA). The assay plates were incubated at 37C and 5% CO2 for 17hr. For cytotoxicity read, after 16hr incubation at 37C, 1uL CellTiter-Fluor reagent (Promega Corporation, Madison, WI) was added to each well of the assay plates using Flying Reagent Dispenser (FRD, Aurora Discovery, San Diego, CA). After 1hr incubation at 37C and 5% CO2, the fluorescence signal was quantified using a ViewLux plate reader (PerkinElmer, Shelton, CT).
% is set by controls: 0 for no effect and ±100 for the full control effect; potency is the fitted concentration of half-maximal effect.

Row | SMILES | activity change, negative = cytotoxicity | Potency
1 | CCOC(=O)CC(=O)C(=O)OCC | 1.19% | –
2 | O=C(O)c1c(O)c(-c2ccccc2)nc2ccccc12 | -1.45% [at 42.5 µM] | –
3 | CC1=NN(c2ccc(C(=O)O)cc2)C(=O)C1 | -3.89% | –
4 | CCCCCCCCCCCCCCCCBr | 4.02% [at 19 µM] | –
5 | CC(=O)N(c1onc(C)c1C)S(=O)(=O)c1ccc(N)cc1 | -1.93% [at 42.5 µM] | –
6 | O=C(O)c1ccc(CO)o1 | 2.39% | –
7 | CCC1(C)CC(=O)NC1=O (stereo not given) | 9.19% [at 42.5 µM] | –
8 | COC(=O)c1cc(Cl)ccc1NS(=O)(=O)C(F)(F)F | 10.5% [at 42.5 µM] | –
9 | NC(=O)Nc1ccc(Cl)cc1 | -2.96% | –
10 | CCCCCCCCCCOS(=O)(=O)O | 9.89% | –
11 | COC(OC)(C(=O)c1ccccc1)c1ccccc1 | -0.868% | –
12 | CC(C)(CCl)c1ccccc1 | -3.52% | –
13 | O=C(C(=O)c1ccccc1)c1ccccc1 | 3.35% | –
14 | Cc1c(C(=O)NN2CCCCC2)nn(-c2ccc(Cl)cc2Cl)c1-c1ccc(Cl)cc1 | – | 26.6 µM (active)
15 | Cc1ccc(S)cc1 | 1.4% | –
16 | c1cnc2c(n1)CCCC2 | 6.54% | –
17 | O=C(CCCCCCC(=O)Nc1ccccc1)NO | – | 13.3 µM (active)
18 | O=S1OCCO1 | 2.39% | –
19 | NC(=O)N(O)[C@@H]1COc2cc(OCc3ccccc3)ccc21 | – | 24.3 µM (active)
20 | CCn1nc(C)c2c1C(=O)NCC(c1ccc(O)cc1)=N2 | 2.47% | –

Row | SMILES | activity change, negative = cytotoxicity | Potency
21 | CCCCCCCC/C=C\CCCCCCCC(=O)OC(CO)CO | -0.166% | –
22 | CCOC(=N)CC(=O)OCC | 1.27% | –
23 | C/C=C(\C)C(=O)OCCC(C)CCC=C(C)C (stereo not given) | -0.884% | –
24 | CCC(C(=O)OCCN(CC)CC)c1ccccc1 (stereo not given) | 4.57% [at 42.5 µM] | –
25 | CC(CCc1ccc2c(c1)OCO2)NN (stereo not given) | 7.56% [at 42.5 µM] | –
26 | Fc1ccccc1[C@@H](F)COC1CCC(Nc2ncnc3[nH]ncc23)CC1 (stereo not given in full) | – | 30.6 µM (active)
27 | O=C(O)C(Cc1cc(I)c(O)c(I)c1)c1ccccc1 (stereo not given) | 2.59% [at 42.5 µM] | –
28 | CC(C)CCCC(=O)O | 9.13% | –
29 | COc1ccc([C@@H]2Sc3ccccc3NC(=O)[C@@H]2O)cc1 | -3.35% [at 42.5 µM] | –
30 | Oc1cc(O)c(Cl)cc1Cl | 1.54% | –
31 | CC1(C)C(=O)N(Br)C(=O)N1Cl | -14.3% | –
32 | CC1CN(c2cc3c(cc2F)c(=O)c(C(=O)O)cn3-c2ccc(F)cc2F)CCN1 (stereo not given) | -1.36% [at 8.39 µM] | –
33 | COc1cc2c(N3CCN(C(=O)Nc4ccc(OC(C)C)cc4)CC3)ncnc2cc1OCCCN1CCCCC1 | – | 23.7 µM (active)
34 | Cc1cnc(C)c(C)n1 | 4.96% | –
35 | C[Si]1(C)O[Si](C)(C)O[Si](C)(C)O1 | -5% | –
36 | C/C(=N/NC(=O)c1ccncc1)C(=O)O | -1.04% [at 42.5 µM] | –
37 | CCCCCCCCCCCC[N+](C)(C)CC(=O)[O-] | -1.28% | –
38 | Cc1cc(OI)c(C(C)C)cc1-c1cc(C(C)C)c(OI)cc1C | 0.783% [at 42.5 µM] | –
39 | CCCCC(CC)COC(=O)COc1ccc(Cl)cc1C (stereo not given) | 0.148% | –
40 | O=C1NCCN1 | -0.149% | –
